Assays:
Assay in all cases: PBM binding z-score (relative to random genomic background probes); higher = stronger binding; sequences stand for … in GC…GCGATTGACAGCGTAGAATGAAGG
[1] = tested on: FXR:RXRa (NR concentration 270 nM, RXRa partner concentration 90 nM)
Method in brief: (§1)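 Ligand-free nuclear receptor dimers were applied to custom Agilent 4×180K protein-binding microarrays whose double-stranded probes carried direct-repeat seeds, single-nucleotide variants, half-site ablations and random human genomic background sequences in 34-nt variable regions. Incubation lasted 1 h. Binding z-scores were computed against the random background probes from regression-normalized fluorescence.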

[2] = tested on: LXRa:RXRa (NR concentration 270 nM, RXRa partner concentration 90 nM)
Method in brief: as §1

[3] = tested on: LXRa homodimer (NR concentration 270 nM)
Method in brief: as §1

[4] = tested on: LXRb:RXRa (NR concentration 270 nM, RXRa partner concentration 90 nM)
Method in brief: as §1

[5] = tested on: LXRb homodimer (NR concentration 270 nM)
Method in brief: as §1

[6] = tested on: PPARa:RXRa (NR concentration 270 nM, RXRa partner concentration 90 nM)
Method in brief: as §1

[7] = tested on: PPARg:RXRa (NR concentration 180 nM, RXRa partner concentration 90 nM)
Method in brief: as §1

[8] = tested on: PPARg:RXRa 270nM:90nM, anti-RXR (NR concentration 270 nM, RXRa partner concentration 90 nM)
Method in brief: as §1

[9] = tested on: PPARg:RXRa 30nM:10nM, anti-RXR (NR concentration 30 nM, RXRa partner concentration 10 nM)
Method in brief: as §1

[10] = tested on: PPARg:RXRa 90nM:30nM, anti-RXR (NR concentration 90 nM, RXRa partner concentration 30 nM)
Method in brief: as §1

[11] = tested on: PPARg:RXRa DBDmut IVT, anti-RXR (DBD mutation: RXRa K156A/R161A, NR concentration 270 nM, RXRa partner concentration 90 nM)
Method in brief: as §1

[12] = tested on: PPARg:RXRa IVT, anti-PPARg (NR concentration 270 nM, RXRa partner concentration 90 nM)
Method in brief: as §1

[13] = tested on: PPARg DBDmut:RXRa IVT, anti-PPARg (DBD mutation: PPARg1 K132A/R137A, NR concentration 270 nM, RXRa partner concentration 90 nM)
Method in brief: as §1

[14] = tested on: PPARg DBDmut IVT, anti-PPARg (DBD mutation: PPARg1 K132A/R137A, NR concentration 270 nM)
Method in brief: as §1

[15] = tested on: PPARg homodimer (NR concentration 180 nM)
Method in brief: as §1

[16] = tested on: PXR:RXRa (NR concentration 270 nM, RXRa partner concentration 90 nM)
Method in brief: as §1

[17] = tested on: PXR homodimer (NR concentration 270 nM)
Method in brief: as §1

[18] = tested on: RARa:RXR (NR concentration 270 nM, RXRa partner concentration 90 nM)
Method in brief: as §1

[19] = tested on: RARa homodimer (NR concentration 270 nM)
Method in brief: as §1

[20] = tested on: RARb:RXRa (NR concentration 270 nM, RXRa partner concentration 90 nM)
Method in brief: as §1

Row | Sequence | PBM binding z-score [1] | PBM binding z-score [2] | PBM binding z-score [3] | PBM binding z-score [4] | PBM binding z-score [5] | PBM binding z-score [6] | PBM binding z-score [7] | PBM binding z-score [8] | PBM binding z-score [9] | PBM binding z-score [10] | PBM binding z-score [11] | PBM binding z-score [12] | PBM binding z-score [13] | PBM binding z-score [14] | PBM binding z-score [15] | PBM binding z-score [16] | PBM binding z-score [17] | PBM binding z-score [18] | PBM binding z-score [19] | PBM binding z-score [20]
1 | AGTCAAAGTCCACTAGGTAACGTAAGATTCAGCT | -0.195 | -0.249 | -0.162 | -0.0956 | 0.0347 | 0.0628 | 0.58 | 0.278 | 0.0579 | 0.146 | 1.22 | 1.83 | 0.418 | 0.228 | 0.527 | -0.372 | 0.0413 | -0.205 | 0.764 | 1.44
2 | ATCTCTAGATAACAAGTTCAGTGAAAGAGAGGAC | 0.459 | 0.495 | 0.398 | 0.384 | 0.4 | 0.365 | 0.657 | 0.541 | 0.363 | 0.315 | -0.504 | 0.236 | 0.623 | 0.272 | 0.186 | 1.26 | 1.72 | 0.0962 | 0.589 | 1
3 | CCGACTGGAGCAAGGTTACCATAACGCACAGCCA | -0.0203 | 0.559 | 0.116 | 0.511 | -0.797 | 1.01 | 1.3 | 1.66 | 0.181 | 0.892 | 1.3 | 0.76 | -0.802 | -0.726 | 0.608 | 0.248 | -0.0714 | 0.527 | -0.0817 | 0.876
4 | TCTGCTAGGTCAACGATGCTCAGCTAATCTGCTA | 2.94 | 1.88 | -0.569 | 1.22 | -0.547 | 3.02 | 2.04 | 2.92 | 1.7 | 2.32 | 4 | 3.88 | 0.146 | -0.121 | -0.00894 | 0.886 | -1.03 | 1.69 | -0.557 | 3.82
5 | TCTAGTTGCTCACGGAGGTCACACACGACGGGTA | 2.59 | 3.1 | 1.86 | 3.22 | 0.53 | 3.62 | 1.55 | 2.79 | 3.16 | 2.76 | 1.58 | 2.24 | 0.833 | 0.565 | 2.53 | 4 | 0.832 | 4.2 | 0.559 | 3.25
6 | TAGCCTAGGTCATTCGGGGGCCAGTATAGAAAGC | 5.41 | 4.7 | 1.38 | 5.3 | 9.24 | 4.26 | 3.69 | 4.12 | 1.38 | 3.17 | 2.62 | 4.33 | 2.22 | 5 | 1.93 | 3.84 | 0.257 | 3.92 | 0.944 | 3.99
7 | AGAATGAGGTTATACGTAGATCAGCGAAGAAAGT | 1.93 | 1.66 | -0.0526 | 1.22 | -0.284 | 3.27 | 1.91 | 1.88 | 0.445 | 1.21 | 3.8 | 2.33 | 0.885 | 1.06 | 1.02 | 0.953 | 0.44 | 1.55 | -0.289 | 1.23
8 | CAAACTAGGTTACGAAAGGTCAAAGTCGAATGAC | 5.93 | 8.59 | 8.28 | 7.69 | 2.88 | 6.1 | 8.03 | 7.02 | 4.81 | 6.47 | 7.07 | 7.68 | 2.53 | 2.93 | 4.81 | 6.22 | 1.73 | 6.69 | 3.24 | 4.82
9 | CCTTACGGGTCAAGGTTATAGTACGGGTGGTACG | 6.07 | 3.88 | 0.501 | 3.24 | 0.225 | 5.17 | 4.78 | 4.77 | 1.91 | 3.37 | 1.4 | 3.68 | 0.554 | -0.326 | 2.79 | 3.75 | 0.673 | 4.68 | 1.47 | 4.18

Reference: the supplement of paper PMC6555819
